Experimental data: PubChem BioAssay AID1159580 (chemical genetic matrix, 2015)
Where “and” joins values, the source holds several entries; their conditions need not be identical. Equal values may be shown once. About 2,000 (36%) of roughly 5,500 compounds were called active. Inconclusive results (about 18%) are left out. Cut-off read from the data, not from the text of the source: active = normalized growth mostly below about 0.91 (no sharp cut-off); inconclusive = no clear call, values can overlap the other calls; inactive = mostly above about 0.92. The list shows a part of the results.

Assay: chemical genetic growth profiling, strain panel (AID 1159580);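 note: tested at 20 µM; growth read once vehicle control cultures reached saturation at 30 °C; 1 = growth at the plate median or of vehicle wells; lower values mean less growth of the strain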
Settings: growth OD

Measured: normalized growth

CC(C)=CCCC1(C)C=Cc2c(O)c3c(c(CC=C(C)C)c2O1)OC12C(CC4CC1C(C)(C)OC2(C/C=C(/C)C(=O)O)C4O)C3=O (configuration not stated)
inactive: S. cerevisiae deletion strains, locus YAL013W, strain DEP1, active compounds read low 1.01 | S. cerevisiae deletion strains, locus YBR021W, strain FUR4, active compounds read low 1.07 | S. cerevisiae deletion strains, locus YBR229C, strain ROT2, active compounds read low 0.959 | S. cerevisiae deletion strains, locus YCL029C, strain bik1, active compounds read low 0.994 | S. cerevisiae deletion strains, locus YDL035C, strain GPR1, active compounds read low 0.961 | S. cerevisiae deletion strains, locus YDL074C, strain BRE1, active compounds read low 1.01 | S. cerevisiae deletion strains, locus YDL101C, strain DUN1, active compounds read low 0.978 | S. cerevisiae deletion strains, locus YDL185W, strain tfp1, active compounds read low 0.997 | S. cerevisiae deletion strains, locus YDL192W, strain arf1, active compounds read low 0.947 | S. cerevisiae deletion strains, locus YDR101C, strain arx1, active compounds read low 0.96 | S. cerevisiae deletion strains, locus YDR162C, strain NBP2, active compounds read low 0.851 | S. cerevisiae deletion strains, locus YDR318W, strain mcm21, active compounds read low 0.988 | S. cerevisiae deletion strains, locus YDR388W, active compounds read low 0.99 | S. cerevisiae deletion strains, locus YDR502C, strain sam2, active compounds read low 1.02 | S. cerevisiae deletion strains, locus YEL061C, strain CIN8, active compounds read low 0.989 | S. cerevisiae deletion strains, locus YER110C, active compounds read low 0.981 | S. cerevisiae deletion strains, locus YER155C, strain BEM2, active compounds read low 1.04 | S. cerevisiae deletion strains, locus YER167W, strain BCK2, active compounds read low 1.01 | S. cerevisiae deletion strains, locus YGL078C, strain dbp3, active compounds read low 1.01 | S. cerevisiae deletion strains, locus YGL086W, strain mad1, active compounds read low 0.993 | S. cerevisiae deletion strains, locus YGL248W, strain PDE1, active compounds read low 0.994 | S. cerevisiae deletion strains, locus YGR135W, strain pre9, active compounds read low 1.06 | S. cerevisiae deletion strains, locus YGR229C, strain SMI1, active compounds read low 0.988 | S. cerevisiae deletion strains, locus YGR252W, strain gcn5, active compounds read low 1.17 | S. cerevisiae deletion strains, locus YHR030C, strain SLT2, active compounds read low 1.01 and 0.984 | S. cerevisiae deletion strains, locus YHR079C, strain IRE1 (second series), active compounds read low 0.981 | S. cerevisiae deletion strains, locus YHR079C, strain IRE1, active compounds read low 0.985 | S. cerevisiae deletion strains, locus YHR094C, strain hxt1, active compounds read low 1 | S. cerevisiae deletion strains, locus YHR129C, strain ARP1, active compounds read low 1.02 | S. cerevisiae deletion strains, locus YHR200W, strain rpn10, active compounds read low 1.01 | S. cerevisiae deletion strains, locus YIL066C, strain RNR3, active compounds read low 0.97 | S. cerevisiae deletion strains, locus YIL073C, strain SPO22, active compounds read low 1.07 | S. cerevisiae deletion strains, locus YIL125W, strain kgd1, active compounds read low 0.992 | S. cerevisiae deletion strains, locus YIR030C, strain dcg1, active compounds read low 0.997 | S. cerevisiae deletion strains, locus YJL095W, strain BCK1, active compounds read low 0.884 and 1.01 | S. cerevisiae deletion strains, locus YJL134W, strain LCB3, active compounds read low 0.993 | S. cerevisiae deletion strains, locus YJL168C, strain set2, active compounds read low 0.995 | S. cerevisiae deletion strains, locus YJL187C, strain SWE1 (second series), active compounds read low 0.972 | S. cerevisiae deletion strains, locus YJR066W, strain TOR1, active compounds read low 0.935 | S. cerevisiae deletion strains, locus YKL009W, strain mrt4, active compounds read low 1.02 | S. cerevisiae deletion strains, locus YKL068W, active compounds read low 0.996 | S. cerevisiae deletion strains, locus YKL085W, strain MDH1 (second series), active compounds read low 1.02 | S. cerevisiae deletion strains, locus YKL085W, strain MDH1, active compounds read low 1.02 | S. cerevisiae deletion strains, locus YKL190W, strain CNB1, active compounds read low 0.988 | S. cerevisiae deletion strains, locus YKR001C, strain vps1, active compounds read low 0.961 | S. cerevisiae deletion strains, locus YLR039C, strain RIC1, active compounds read low 0.774 | S. cerevisiae deletion strains, locus YLR058C, strain SHM2, active compounds read low 0.98 | S. cerevisiae deletion strains, locus YLR102C, strain apc9, active compounds read low 1.01 | S. cerevisiae deletion strains, locus YLR113W, strain HOG1, active compounds read low 0.92 | S. cerevisiae deletion strains, locus YLR268W, strain sec22, active compounds read low 0.93 | S. cerevisiae deletion strains, locus YLR330W, strain CHS5, active compounds read low 1.01 | S. cerevisiae deletion strains, locus YLR342W, strain FKS1 (second series), active compounds read low 0.96 | S. cerevisiae deletion strains, locus YLR371W, strain rom2, active compounds read low 1.03 | S. cerevisiae deletion strains, locus YLR418C, strain cdc73, active compounds read low 0.936 | S. cerevisiae deletion strains, locus YML016C, strain PPZ1, active compounds read low 0.987 | S. cerevisiae deletion strains, locus YML032C, strain rad52, active compounds read low 0.978 | S. cerevisiae deletion strains, locus YML124C, strain tub3, active compounds read low 1.01 | S. cerevisiae deletion strains, locus YMR078C, strain ctf18, active compounds read low 0.997 | S. cerevisiae deletion strains, locus YMR223W, strain ubp8, active compounds read low 0.991 | S. cerevisiae deletion strains, locus YMR307W, strain GAS1, active compounds read low 0.95 | S. cerevisiae deletion strains, locus YNL067W, strain RPL9B, active compounds read low 0.996 | S. cerevisiae deletion strains, locus YNL128W, strain TEP1, active compounds read low 0.967 | S. cerevisiae deletion strains, locus YNL153C, strain GIM3, active compounds read low 1.04 | S. cerevisiae deletion strains, locus YNL183C, strain NPR1, active compounds read low 0.936 | S. cerevisiae deletion strains, locus YNL233W, strain BNI4, active compounds read low 1.06 | S. cerevisiae deletion strains, locus YNL250W, strain rad50, active compounds read low 0.993 | S. cerevisiae deletion strains, locus YNL271C, strain bni1, active compounds read low 0.99 | S. cerevisiae deletion strains, locus YNL298W, strain CLA4, active compounds read low 0.986 | S. cerevisiae deletion strains, locus YNL307C, strain MCK1, active compounds read low 0.942 | S. cerevisiae deletion strains, locus YNL322C, strain KRE1, active compounds read low 1 | S. cerevisiae deletion strains, locus YNR052C, strain pop2, active compounds read low 1 | S. cerevisiae deletion strains, locus YOL012C, strain htz1 1.58 | S. cerevisiae deletion strains, locus YOL147C, strain pex11, active compounds read low 1 | S. cerevisiae deletion strains, locus YOR061W, strain CKA2, active compounds read low 0.967 | S. cerevisiae deletion strains, locus YOR069W, strain VPS5, active compounds read low 0.988 | S. cerevisiae deletion strains, locus YOR136W, strain idh2, active compounds read low 1.01 | S. cerevisiae deletion strains, locus YOR144C, strain elg1, active compounds read low 1 | S. cerevisiae deletion strains, locus YOR184W, strain ser1, active compounds read low 0.903 | S. cerevisiae deletion strains, locus YOR231W, strain MKK1, active compounds read low 0.963 | S. cerevisiae deletion strains, locus YOR316C, strain cot1, active compounds read low 0.994 | S. cerevisiae deletion strains, locus YPL256C, strain CLN2, active compounds read low 0.957 | S. cerevisiae deletion strains, locus YPR119W, strain clb2, active compounds read low 0.994 | S. cerevisiae deletion strains, locus YPR141C, strain kar3, active compounds read low 0.991 | S. cerevisiae deletion strains, locus YPR163C, strain tif3, active compounds read low 0.967 | S. cerevisiae deletion strains, locus YPR167C, strain met16, active compounds read low 1.02 | S. cerevisiae deletion strains, strain wtn01, active compounds read low 0.972 | S. cerevisiae strains, strain wild type, active compounds read low 0.968
